From publication PMC12136788
Changes are numbered by the printed parent chain. The full ranking holds about 5,800 sequences; the median of “enrichment r” is about 0.54, and the highest 2% start at about 16. The list comes from a sample in which the highest values are over-represented; it also holds similar and randomly drawn sequences.

B1: chr12:39618871:39619093:-|CDS|ENSG00000173208|unk|total|mutant (ssRNA)
RNA: GGGAGUUCUACAGUCCGACGAUCUAUUAUGAUGUUCUCCCAAUCUGUGGCUCACUUGUAUUCCAAUCUGACCAAACCUAUUUCCGAUGUAAUGCUGACCUCCUAUACACUCAUUCAAACUGCUACAUCCAGAGGAGCAAGCCCCAACAGAGGAUUGAGCAUCA
B2: chr8:17753977:17754079:-|CDS|ENSG00000129422|unk|FALSE|bound_elsewhere (ssRNA)
RNA: GGGAGUUCUACAGUCCGACGAUCAAAAAAGCAGAAAUUCUAAUUAACAAGACACAUAAGCAGCAGUUUAAUAAACUCAUUACUAGCCAGGCUGUGCAUGUUACAACUCAUUCUAAAAAUGCUUCACACAGGGUUCCAAGAACACAACAGAGGAUUGAGCAUCA
B3: chr1:152032676:152032810:-|CDS|ENSG00000163191|unk|FALSE|unique (ssRNA)
RNA: GGGAGUUCUACAGUCCGACGAUCGGACCCUGGUGUCCUUGACCGCAUGAUGAAGAAACUGGACACCAACAGUGAUGGUCAGCUAGAUUUCUCAGAAUUUCUUAAUCUGAUUGGUGGCCUAGCUAUGGCUUGCCAUGACUCCUUCAACAGAGGAUUGAGCAUCA
B4: chr2:27041412:27041530:+|3pUTR|ENSG00000119777|msi1_unk|total|mutant (ssRNA)
RNA: GGGAGUUCUACAGUCCGACGAUCACUUCAAAAUGCCCAGCCUGCCCCAAAUGCCUCUAAGCCCCUCCCUGUCCCCUCCCUUGCCGUCCUACUUCUUCCAACUUUCCAUUCCCCAUCAUGCUGGGGGUCUUGGUCACAAGGCUCCAACAGAGGAUUGAGCAUCA
B5: chr11:49981574:49982501:-|CDS|ENSG00000221954|control|control|control (ssRNA)
RNA: GGGAGUUCUACAGUCCGACGAUCGAACAAUAGCUUGGAGGGGAGGUGUAAAGCCCUCUCCACCUGUAUUUCUCACAUCAUAGUAGUUGUCUUAUUCUUUGUGCCCUGUAUAUUUGUGUAUCUGCGCUCAGUGACCACUCUGCCCAACAGAGGAUUGAGCAUCA
B6: chr12:39553730:39553837:-|3pUTR|ENSG00000173208|unk|FALSE|unique (ssRNA)
RNA: GGGAGUUCUACAGUCCGACGAUCGAAGUAUGUUAAGCUAAGCACAGAGAAAAAAAGGCAGCAAGACAUGUUUUAUAAGAUUUUAGCAUUAAGGAAGUAUAUGAUCUGACUUUUCAGAAGAAAAUAAACAAAUGCAUUAUGUAACAACAGAGGAUUGAGCAUCA
B7: chr7:157269180:157269282:+|3pUTR|ENSG00000009335|unk|FALSE|unique (ssRNA)
RNA: GGGAGUUCUACAGUCCGACGAUCAUUUUAGGUUGUUUUAUGUUGAAUGUUCUAUAUCUUAUUAGUUAAUUUGUAUAUUUUAUUAGUAUUUUGGAAAUAGCAUAUCUGAGACUGAAGAGAAAUUGACAAUUCACUUAUUUGUGGCAACAGAGGAUUGAGCAUCA
B8: chr15:83017406:83017507:-|3pUTR|ENSG00000064726|msi1|FALSE|unique (ssRNA)
RNA: GGGAGUUCUACAGUCCGACGAUCGGCCUAAUAAAAUGCCCAAGAAAAUAUUCAGUGCAUUUAUAGAGAAGGAUAUUUUGUAGUAGUAUAGUAAUGUGUUAUGUAGUACAGUUUUAAAGCUAUAAAUGGAAUUUUGUGUAAAUUCAACAGAGGAUUGAGCAUCA
B9: ENSG00000070961:be:win_5801|3pUTR|ENSG00000070961|bound_else_gene|NA|bound_elsewhere_windowed (ssRNA)
RNA: GGGAGUUCUACAGUCCGACGAUCGAAAAGGGAAAUGUUUUCAGUUUUCUUUUUUAUUUUGGUUAUGCUUAAAUAUGAAUGUAAUUACCAAAAGAUUUAGAAGUGCAUGUGCUUUGGAGGAUUUGUAUUGAGCUUUUACAGUAUCAACAGAGGAUUGAGCAUCA
B10: chr15:34980028:34980129:-|3pUTR|ENSG00000198146|msi1|total|mutant (ssRNA)
RNA: GGGAGUUCUACAGUCCGACGAUCGGUUCUGUUAUUUAAGCCUGUUCUAAGUUUGAUCAAAUGGCAAUGACCCGGUCCCGUUUCCGUUUUUAUUUUUGCAGGAGUCUAUUGCUAAAGAAUUUUAUUUUGAUGCUUGUUAAAUUUCAACAGAGGAUUGAGCAUCA
B11: chr11:35231809:35232301:+|3pUTR|ENSG00000026508|msi1|FALSE|unique (ssRNA)
RNA: GGGAGUUCUACAGUCCGACGAUCACAACACCAAGAAUUGAUUUUGUAGCCAACAUUCAUUCAAUACUGUUAUAUCAGAGGAGUAGGAGAGAGGAAACAUUUGACUUAUCUGGAAAAGCAAAAUGUACUUAAGAAUAAGAAUAACAACAGAGGAUUGAGCAUCA
B12: chr15:83017406:83017507:-|3pUTR|ENSG00000064726|msi1|total|mutant (ssRNA)
RNA: B8 RNA with U63C, A64C, U80C, A81C, U83C, A84C, U88C, A89C, U103C, A104C
B13: chr15:34980028:34980129:-|3pUTR|ENSG00000198146|msi1|FALSE|unique (ssRNA)
RNA: B10 RNA with C71U, C72A, C77U, C78A, C83U, C84A
B14: chr10:11920118:11920232:-|3pUTR|ENSG00000151461|unk|total|mutant (ssRNA)
RNA: GGGAGUUCUACAGUCCGACGAUCGCCGUAUAUUCCGUCGGAGAGCACAUCUGUAUGCGACAACUUGAUUACAUCUUUUUUUCCCGCUAUUUUGCAUUUUUUCUUUUACCAUGUUUCAGUUUCUGCAUGCCGAUUUAAAUAAAACAACAGAGGAUUGAGCAUCA
B15: chr10:11920118:11920232:-|3pUTR|ENSG00000151461|unk|FALSE|unique (ssRNA)
RNA: B14 RNA with C25U, C26A, C34U, C35A, C83U, C84A, C129U, C130A
B16: ENSG00000070961:be:win_4501|3pUTR|ENSG00000070961|bound_else_gene|NA|bound_elsewhere_windowed (ssRNA)
RNA: GGGAGUUCUACAGUCCGACGAUCCCUUUUGUUCAGAAUUUAGUAGAUUGUUUAAUGCAGGACAUCAACUACAUAAUGAAAGAUGCUUGAAAUGCUUUUGUUAUUUCAGGCAAAUCAAAUUAAAUCAGACUAUCAAACUACAAGCAACAGAGGAUUGAGCAUCA
B17: ENSG00000114744:stop:overlap|stop_codon|ENSG00000114744|stop_codon|NA|stop_codon (ssRNA)
RNA: GGGAGUUCUACAGUCCGACGAUCAACAAGCAUUGGAAGAGAUGAAGACAAAUCACUGUAGGAGAGUUGUUCGCAACAUCAAGUAGUACCAGUUUUAAGGUUUUAAUUCAUUUGAAUCACUUAUGAAUUGAUGAUAUACAGCAACAACAGAGGAUUGAGCAUCA

biological target: MSI1 full-length (mouse, UniProt Q61474 1-362); assay: nsRBNS (natural sequence RNA bind-n-seq); RBNS binding buffer (assumed for nsRBNS): 25 mM Tris pH 7.5, 150 mM KCl, 3 mM MgCl2, 0.01% Triton X-100, 500 ug/ml BSA, 20 U/ml SUPERase-In, 4 C; UNK is unkempt and MSI1 is Musashi-1; names of the RNAs are library labels; protein concentration not given here; high values mean tight binding
Sequence (Q61474 whole entry): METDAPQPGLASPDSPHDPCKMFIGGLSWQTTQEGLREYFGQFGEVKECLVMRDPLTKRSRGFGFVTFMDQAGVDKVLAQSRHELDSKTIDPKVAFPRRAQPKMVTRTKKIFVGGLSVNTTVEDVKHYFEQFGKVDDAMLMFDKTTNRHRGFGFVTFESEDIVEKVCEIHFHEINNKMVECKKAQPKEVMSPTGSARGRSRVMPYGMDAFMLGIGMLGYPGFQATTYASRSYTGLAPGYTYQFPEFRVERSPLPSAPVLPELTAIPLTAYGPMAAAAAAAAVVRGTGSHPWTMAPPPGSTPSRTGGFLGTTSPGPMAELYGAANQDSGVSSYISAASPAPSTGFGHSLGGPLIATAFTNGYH

Binder	binding signal [enrichment R]
B1	0.621
B2	2.45
B3	0.264
B4	0.832
B5	2.83
B6	2.43
B7	12.7
B8	44.9
B9	1.05
B10	0.774
B11	0.807
B12	0.489
B13	77.2
B14	0.709
B15	23.3
B16	0.644
B17	16.3
